In PubChem BioAssay (NCI):
This is part of a sample that, as a whole, favours compounds with a hit. Of some 83,000 tested, about 20% had one in any assay.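 For each line, cells grew in 96-well plates with the test compound present at a single concentration for 48 hours.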 Unmarked numbers belong to inactive results. Activity calls are given as the source filed them. Rule for the calls: active = growth percent below 10; inactive = the rest.

How the values were obtained:
Test in all cases: NCI-60 one-dose screen, 48 h (100 = growth as untreated, 0 = no growth, -100 = all killed)
Details in all cases: 10 µM unless noted
NCI-H23 lung = test system: NCI-H23 lung
NCI-H226 lung = test system: NCI-H226 lung
NCI-H322M lung = test system: NCI-H322M lung
HOP-62 NSCLC = test system: HOP-62 NSCLC
HOP-92 NSCLC = test system: HOP-92 NSCLC
NCI-H522 lung = test system: NCI-H522 lung
A549/ATCC NSCLC = test system: A549/ATCC NSCLC
786-0 renal = test system: 786-0 renal
COLO 205 colon = test system: COLO 205 colon
DU-145 prostate = test system: DU-145 prostate
K-562 leukemia = test system: K-562 leukemia
MALME-3M melanoma = test system: MALME-3M melanoma
MDA-MB-231 breast = test system: MDA-MB-231 breast
RXF 393 renal = test system: RXF 393 renal
SF-268 CNS = test system: SF-268 CNS
SF-295 CNS = test system: SF-295 CNS
SF-539 CNS = test system: SF-539 CNS
UACC-257 melanoma = test system: UACC-257 melanoma
M14 melanoma = test system: M14 melanoma
NCI-H460 lung = test system: NCI-H460 lung

SMILES	growth (NCI-H23 lung)	growth (NCI-H226 lung)	growth (NCI-H322M lung)	growth (HOP-62 NSCLC)	growth (HOP-92 NSCLC)	growth (NCI-H522 lung)	growth (A549/ATCC NSCLC)	growth (786-0 renal)	growth (COLO 205 colon)	growth (DU-145 prostate)	growth (K-562 leukemia)	growth (MALME-3M melanoma)	growth (MDA-MB-231 breast)	growth (RXF 393 renal)	growth (SF-268 CNS)	growth (SF-295 CNS)	growth (SF-539 CNS)	growth (UACC-257 melanoma)	growth (M14 melanoma)	growth (NCI-H460 lung)
C=C(C)[C@@H]1CC[C@]2(C(=O)NCCNCCN)CC[C@]3(C)[C@H](CC[C@@H]4[C@@]5(C)C/C(=C/c6ccncc6)C(=O)C(C)(C)[C@@H]5CC[C@]43C)[C@@H]12	97.2%	100%	94.2%	101%	75.5%	94.7%	99.9%	90.2%	88.9%	106%	86.4%	106%	96.7%	103%	88.5%	100%	95.1%	105%	89.8%	
O=CC1(C2(C=O)c3ccccc3-c3ccccc32)c2ccccc2-c2ccccc21	-28.8% (active)	-47.2% (active)	-20.9% (active)	-76.3% (active)	-74.8% (active)	-84.5% (active)	-50.5% (active)	-84.4% (active)	-56% (active)	-63.3% (active)	-13.6% (active)	-71.8% (active)	-12.5% (active)	-61.4% (active)	-46.9% (active)	-59.8% (active)	-64.5% (active)	-76.1% (active)	-67.1% (active)	
COc1cc2c(c(OC)c1OC)C(=O)CC(c1cccc(NC(=O)c3ccc(Br)cc3)c1)O2 (stereo unspecified)	51.2%	49.2%	72.5%	47.2%	25.7%	9.27% (active)	48.6%	78.1%	55.5%	58.7%	5.9% (active)	46.6%	37.3%	66.3%	57.6%	41.8%	79.1%	53.1%	20%	
CCCCN[C@H]1CC[C@@]2(C)[C@@H](CC[C@@]3(C)[C@H]2[C@H](O)C[C@H]2/C(=C(\CCC=C(C)C)C(=O)OC)[C@@H](OC(C)=O)C[C@@]23C)[C@@H]1C	90.5%	98%	97.2%	103%	86.5%	93%	103%	99.2%	104%	112%	30.5%	96.9%	114%	103%	100%	99%	99.3%	98.1%	96.2%	
COC(=O)c1cc(-c2ccc(OC)cc2)[nH]c1N/N=C/c1c(Cl)cccc1Cl	46.1%	38.1%	36.1%	-42.5% (active)	47.4%	10.5%	5.26% (active)	-14% (active)	-23.9% (active)	-26.2% (active)	0.823% (active)	24.7%	7.56% (active)	-44.2% (active)	13.8%	-28.2% (active)	-38.8% (active)	14.2%	-59.3% (active)	
CC[C@]12C=CCN3CC[C@@]4(c5cc(NC(=O)CCC(=O)OCc6cn(Cc7ccc(F)cc7)nn6)c(OC)cc5N(C)[C@H]4[C@@](O)(C(=O)OC)[C@@H]1OC(C)=O)[C@@H]32	97.2%	95.2%	94.3%	100%	92.5%	98.5%	96.5%	96.4%	107%	104%	99.8%	99.5%	98.9%	103%	95.7%	103%	96.9%	102%	103%	
COc1ccc(-c2cn(-c3cc(OC)c(OC)c(OC)c3)c(=O)n2C(C)=O)cc1	94.9%	88.1%	99.6%	83.7%	94.2%	73.5%	91.8%	35.4%	119%	106%	61.7%	90.6%	76.7%	109%	107%	78.6%	97%	82%	92.6%	
COc1ccc(-c2nc3c(c(-c4ccccc4)nn3-c3ccccc3)c(-c3ccc(N4CCN(C)CC4)cc3)c2C#N)cc1	98.6%	94.2%	97.5%	103%	83.2%		89.3%	78.9%		92.9%	8.47% (active)	94.6%	97.9%	76%	105%	107%	95.7%	95.5%	104%	101%
